Results as given in the supplement of paper PMC9117331.

What was measured:
Conditions in all cases: 0.5 µM; time after treatment 48 h; PC9 signalome
[1] = tested on: PC9; assay: AKT reporter activity score (signed KS statistic vs DMSO) (signed KS statistic (-1 to 1)); higher = stronger activation of the pathway reporter relative to DMSO
[2] = tested on: PC9; assay: RAR reporter activity score (signed KS statistic vs DMSO) (signed KS statistic (-1 to 1)); higher = stronger activation of the pathway reporter relative to DMSO
[3] = tested on: PC9; assay: PKC reporter activity score (signed KS statistic vs DMSO) (signed KS statistic (-1 to 1)); higher = stronger activation of the pathway reporter relative to DMSO
[4] = tested on: PC9; assay: PKA reporter activity score (signed KS statistic vs DMSO) (signed KS statistic (-1 to 1)); higher = stronger activation of the pathway reporter relative to DMSO
[5] = tested on: PC9; assay: p38 reporter activity score (signed KS statistic vs DMSO) (signed KS statistic (-1 to 1)); higher = stronger activation of the pathway reporter relative to DMSO
[6] = tested on: PC9; assay: HIF reporter activity score (signed KS statistic vs DMSO) (signed KS statistic (-1 to 1)); higher = stronger activation of the pathway reporter relative to DMSO
[7] = tested on: PC9; assay: ERK reporter activity score (signed KS statistic vs DMSO) (signed KS statistic (-1 to 1)); higher = stronger activation of the pathway reporter relative to DMSO
[8] = tested on: PC9; assay: JNK reporter activity score (signed KS statistic vs DMSO) (signed KS statistic (-1 to 1)); higher = stronger activation of the pathway reporter relative to DMSO
[9] = tested on: PC9; assay: WNT reporter activity score (signed KS statistic vs DMSO) (signed KS statistic (-1 to 1)); higher = stronger activation of the pathway reporter relative to DMSO
[10] = tested on: PC9; assay: NFkB reporter activity score (signed KS statistic vs DMSO) (signed KS statistic (-1 to 1)); higher = stronger activation of the pathway reporter relative to DMSO
[11] = tested on: PC9; assay: YAP/TAZ reporter activity score (signed KS statistic vs DMSO) (signed KS statistic (-1 to 1)); higher = stronger activation of the pathway reporter relative to DMSO

SMILES | AKT reporter activity score [1] | RAR reporter activity score [2] | PKC reporter activity score [3] | PKA reporter activity score [4] | p38 reporter activity score [5] | HIF reporter activity score [6] | ERK reporter activity score [7] | JNK reporter activity score [8] | WNT reporter activity score [9] | NFkB reporter activity score [10] | YAP/TAZ reporter activity score [11]
Cc1ccc([N+](=O)[O-])cc1S(=O)(=O)N(C)/N=C/c1cnc2ccc(Br)cn12 | -0.252 | 0.101 | 0.105 | -0.347 | -0.118 | 0.178 | -0.147 | 0.157 | 0.207 | 0.0772 | 0.169
O=C(Nc1cc(C(F)(F)F)cc(C(F)(F)F)c1)c1cc(Cl)ccc1O | -0.694 | 0.372 | 0.146 | -0.27 | 0.0561 | 0.485 | -0.0507 | 0.113 | 0.101 | 0.111 | 0.257
Cn1c(=O)c(F)c(Nc2ccc(I)cc2F)c2c(=O)n(C[C@@H](O)CO)cnc21 | 0.104 | 0.28 | 0.0748 | -0.176 | 0.193 | 0.0238 | -0.525 | 0.245 | -0.0866 | 0.274 | 0.513
O=C(NCCCNc1nc(Nc2cccc(NC(=O)N3CCCC3)c2)ncc1I)c1cccs1 | -0.261 | -0.0747 | 0.054 | -0.174 | 0.125 | -0.0537 | -0.0698 | -0.102 | -0.101 | 0.0689 | -0.0931
CC(C)NC[C@@H](C(=O)N1CCN(c2ncnc3c2[C@H](C)C[C@H]3O)CC1)c1ccc(Cl)cc1 [Ipatasertib (GDC-0068)] | -0.688 | -0.297 | -0.0598 | 0.241 | -0.0739 | -0.228 | 0.0863 | -0.0989 | 0.0644 | 0.0919 | -0.0823
Cn1cnc2c(F)c(Nc3ccc(Br)cc3Cl)c(C(=O)NOCCO)cc21 [AZD6244 (Selumetinib)] | 0.282 | -0.154 | -0.074 | -0.0961 | 0.0759 | -0.125 | -0.348 | 0.145 | 0.091 | 0.0644 | 0.164
Cc1cc(C(=O)NOCCO)c(Nc2ccc(I)cc2F)n(C)c1=O | -0.0809 | 0.337 | 0.0992 | -0.257 | 0.108 | 0.0532 | -0.629 | 0.22 | 0.0922 | 0.224 | 0.448
CC(=O)Nc1cccc(-n2c(=O)n(C3CC3)c(=O)c3c(Nc4ccc(I)cc4F)n(C)c(=O)c(C)c32)c1 | 0.278 | 0.158 | -0.0489 | -0.226 | 0.0617 | -0.114 | -0.491 | 0.181 | 0.129 | 0.158 | 0.324
CO[C@H]1C[C@@H]2CC[C@@H](C)[C@@](O)(O2)C(=O)C(=O)N2CCCC[C@H]2C(=O)O[C@H]([C@H](C)C[C@@H]2CC[C@@H](O)[C@H](OC)C2)CC(=O)[C@H](C)/C=C(\C)[C@@H](O)[C@@H](OC)C(=O)[C@H](C)C[C@H](C)/C=C/C=C/C=C/1C [Rapamycin (Sirolimus)] | 0.0788 | -0.291 | -0.0424 | 0.0838 | -0.0405 | -0.242 | 0.0931 | -0.0966 | 0.0535 | 0.0606 | 0.12
CCN1CCN(Cc2ccc(Nc3ncc(F)c(-c4cc(F)c5nc(C)n(C(C)C)c5c4)n3)nc2)CC1 | -0.454 | 0.2 | 0.128 | -0.473 | -0.118 | 0.484 | 0.0461 | 0.34 | 0.767 | 0.239 | 0.183
O=C(NOC[C@H](O)CO)c1ccc(F)c(F)c1Nc1ccc(I)cc1F | 0.136 | 0.142 | 0.094 | -0.18 | -0.265 | -0.129 | -0.452 | 0.303 | 0.0484 | 0.228 | 0.42
CCN(CC)CCNC(=O)c1c(C)[nH]c(/C=C2\C(=O)Nc3ccc(F)cc32)c1C [Sunitinib Malate (Sutent)] | 0.076 | -0.28 | -0.0463 | 0.13 | 0.139 | -0.147 | 0.0665 | 0.0727 | -0.103 | -0.134 | -0.0629
COc1cc2ncnc(Nc3ccc(F)c(Cl)c3)c2cc1OCCCN1CCOCC1 [Gefitinib (Iressa)] | -0.363 | 0.5 | 0.0998 | -0.3 | -0.282 | 0.136 | -0.664 | 0.166 | 0.25 | 0.184 | 0.4
Cc1nc(NC(=O)N2CCC[C@H]2C(N)=O)sc1-c1ccnc(C(C)(C)C(F)(F)F)c1 [Alpelisib (BYL719)] | -0.308 | 0.0272 | -0.0493 | -0.0979 | 0.131 | -0.123 | 0.0754 | -0.0947 | 0.0988 | 0.0495 | -0.125
CO[C@H]1C[C@@H]2CC[C@@H](C)[C@@](O)(O2)C(=O)C(=O)N2CCCC[C@H]2C(=O)O[C@H]([C@H](C)C[C@@H]2CC[C@@H](OP(C)(C)=O)[C@H](OC)C2)CC(=O)[C@H](C)/C=C(\C)[C@@H](O)[C@@H](OC)C(=O)[C@H](C)C[C@H](C)/C=C/C=C/C=C/1C [Deforolimus (MK-8669)] | 0.241 | -0.292 | -0.044 | 0.262 | 0.178 | -0.232 | 0.0405 | -0.0745 | 0.0613 | 0.151 | 0.142
COc1cc2ncnc(Nc3ccc(F)c(Cl)c3)c2cc1NC(=O)/C=C/CN1CCCCC1 | -0.392 | 0.516 | 0.0863 | -0.547 | -0.404 | 0.138 | -0.698 | -0.159 | 0.343 | 0.23 | 0.338
CN1CCN(c2nc(C3=C(c4c[nH]c5ccccc45)C(=O)NC3=O)c3ccccc3n2)CC1 [Sotrastaurin (AEB071)] | 0.195 | -0.104 | 0.0333 | 0.144 | 0.268 | 0.0348 | -0.0912 | 0.155 | 0.0742 | -0.26 | -0.0765
O=C(/C=C/c1cccc(S(=O)(=O)Nc2ccccc2)c1)NO [Belinostat (PXD101)] | -0.067 | 0.675 | 0.12 | -0.172 | -0.223 | 0.488 | -0.315 | -0.122 | 0.155 | 0.0869 | 0.484
COc1ccc(-c2ccc3c(N4CCOCC4)nc(N4C[C@@H](C)O[C@@H](C)C4)nc3n2)cc1CO | -0.124 | -0.302 | -0.0717 | -0.114 | -0.0964 | -0.246 | 0.079 | 0.0459 | 0.0519 | 0.0599 | -0.085
